This is a sample that favours compounds with a hit; in the whole collection about 2.3% have one here.
CHO-K1 Ca ag = M1 agonist counterscreen hit in parental CHO-K1 cells | Fluo-8 calcium fluorescence; scaled to maximal ATP response, vehicle zero | activation, % at 3 µM | actives 0.48% (n = 360,000) | AID 602248; in the data active = activation above about 15%;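 also: untransfected CHO-K1 host cells lacking M1 receptor as counterscreen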
CHRM1 agonist = activates human CHRM1 receptor | CHO-K1 hM1, Fluo-8 calcium fluorescence, agonist mode; 0% DMSO, 100% acetylcholine EC100 | activation, % at 3 µM | actives 0.33% (n = 360,000) | AID 588814;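 active = activation above the run's mean compound activation plus 3 SD, cut at about 16% in these data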;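 also: peak over basal fluorescence ratio within a 140 s kinetic read after compound addition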
Target sequence (P11229 whole entry, looked up): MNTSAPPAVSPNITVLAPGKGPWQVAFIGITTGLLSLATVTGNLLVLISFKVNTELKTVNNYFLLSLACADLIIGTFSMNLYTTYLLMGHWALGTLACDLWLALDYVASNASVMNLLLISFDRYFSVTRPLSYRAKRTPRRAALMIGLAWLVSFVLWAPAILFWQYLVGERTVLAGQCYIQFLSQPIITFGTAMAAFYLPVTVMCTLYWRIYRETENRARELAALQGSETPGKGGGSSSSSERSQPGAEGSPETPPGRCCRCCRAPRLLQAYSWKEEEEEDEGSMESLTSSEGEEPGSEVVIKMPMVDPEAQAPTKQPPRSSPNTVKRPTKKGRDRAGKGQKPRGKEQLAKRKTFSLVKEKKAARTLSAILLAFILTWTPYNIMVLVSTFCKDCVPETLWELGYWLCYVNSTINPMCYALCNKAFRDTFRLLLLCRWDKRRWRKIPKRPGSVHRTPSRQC
CHO-K1 Ca antag = nonselective inhibitor or artifact in parental CHO-K1 cells; ATP-induced calcium, Fluo-8 fluorescence; inhibition, % at 3 µM; actives 0.6% (n = 360,000); AID 602250;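 active = inhibition above a per-plate cutoff, the plate's mean sample inhibition plus 3 SD, cut at about 24% in these data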
CHO-K1 Ca PAM = nonselective activator or artifact in parental CHO-K1 calcium assay; activation, % at 3 µM; actives 0.02% (n = 360,000); AID 602247; ATP EC20, Fluo-8 calcium fluorescence; 0% at ATP EC20, 100% at ATP max;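 active = activation above the run cutoff, the mean activation of all test compounds plus 3 SD, cut at about 40% in these data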;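 also: peak over basal fluorescence ratio in a 140 s read after ATP addition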
CHRM1 antagonist = human CHRM1 antagonism. CHO-K1 hM1, Fluo-8 calcium fluorescence, ACh EC80 antagonist. actives 1.3% (n = 360,000). P11229. inhibition, % at 3 µM;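 active = percent inhibition above its own plate's cutoff, namely the mean of that plate's compound wells plus 3 SD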;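 also: peak over basal fluorescence ratio during 140 s after agonist addition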
CHRM1 PAM = human CHRM1 positive allosteric modulation; P11229; actives 0.088% (n = 360,000); CHO-K1 hM1, Fluo-8 calcium fluorescence, ACh EC20; 0% = ACh EC20, 100% = maximal ACh; activation, % at 3 µM; AID 588819; in the data active = activation above about 19%, passing the limit was not always enough
Numbers stand for hits; . = inactive; ! = not active in a repeat.

SMILES	CHO-K1 Ca ag	CHRM1 agonist	CHO-K1 Ca antag	CHO-K1 Ca PAM	CHRM1 antagonist	CHRM1 PAM
O=C(Nc1cccnc1)Nc1cc(Cl)cc(Cl)c1	.	.	37	.	.	.
CC(C)(C)c1cc(CCC(=O)N2CCC2)cc(C(C)(C)C)c1O	.	.	.	.	.	.
CCCC(O)(c1ccc(Cl)cc1)C(CN1CCOCC1)c1ccc(Cl)cc1 (stereo unspecified)	.	.	.	.	.	.
C[n+]1c(-c2ccccc2)cc2c(=Cc3ccccc3)c3ccccc3n21	.	.	.	.	46	.
CC(=O)c1c(C)[nH]c(C(=O)Nc2cccc(S(=O)(=O)N3CCCC3)c2)c1C	.	.	.	.	.	.
CC(Cc1ccccc1)NC(=O)CSc1nc2nc3c(cc2c(=O)n1-c1ccccc1)COC(C)(C)C3 (stereo unspecified)	.	16	.	.	.	.
CC(NC(=O)Nc1ccc([N+](=O)[O-])cc1)C(c1ccccc1)N1CCOCC1 (stereo unspecified)	49	26	.	.	.	.
Cc1nc(-c2ccc(F)cc2)c(CC(=O)Nc2ccc(C)c(S(=O)(=O)N3CCOCC3)c2)s1	.	.	.	.	.	.
COc1ccc(CN2CCCCCC2)cc1	.	.	25	.	.	.
O=[N+]([O-])c1ccc(N2CCN(Cc3ccc4c(c3)OCO4)CC2)nc1	.	.	.	.	.	.
Cn1c(CN2CCOCC2)nc2cc(NC(=O)COc3ccccc3)ccc21	.	.	.	.	.	.
CN(C)S(=O)(=O)N1CCN(c2ccccc2)CC1	.	.	.	.	.	29.6
Cc1ccc(S(=O)(=O)N(C)C[C@@H]2OCc3cnnn3CCCC(=O)N([C@@H](C)CO)C[C@H]2C)cc1	.	.	.	.	.	.
C[n+]1c2cc(N)ccc2cc2ccc(N)cc21	210.1	204.7	25.2!	.	.	.
Cc1ccc(CNC(=O)CN(C)S(=O)(=O)c2cccs2)cc1	.	.	.	.	.	.
CCOC(=O)C1CCCN(C(=O)c2[nH]c(C(F)(F)F)nc2-c2ccccc2)C1 (stereo unspecified)	.	17	.	.	.	.
CC(C)[N+](C)(C)CC#CC(O)(c1ccccc1)c1ccccc1	.	.	.	.	99	.
O=C1c2ccccc2C(O)N1Cc1ccc2c(c1)OCO2 (stereo unspecified)	.	.	.	.	28.4	.
NNC(=O)[C@H](Cc1ccccc1)NC(=O)Nc1ccc2c(c1)OCCO2	.	.	.	.	36	.
O=C(CN1CCCC1)N1c2ccccc2Sc2ccc(C(F)(F)F)cc21	.	.	.	.	99	.
Cc1cccc(C)c1NC(=O)C(C)Sc1n[nH]c(-c2ccncc2)n1 (stereo unspecified)	.	.	.	.	.	.
COc1cccc(CN(C)CC(=O)Nc2cccc(S(=O)(=O)N(C)c3ccccc3)c2)c1OC	.	.	.	.	.	.
Cc1ccc(S(=O)(=O)Nc2ccc3c(c2)C(=O)N([C@@H](C)CO)C[C@@H](C)[C@@H](CN(C)S(=O)(=O)c2ccccc2)OCCCC[C@H](C)O3)cc1	.	.	24	.	.	.
COc1ccccc1Nc1nc(N)nc(CN2CCN(Cc3ccc4c(c3)OCO4)CC2)n1	.	.	.	.	.	.
COc1cc(Cl)c(C)cc1NC(=O)CSc1nnc(-c2ccccn2)n1Cc1ccco1	.	.	.	.	.	.
Cc1cccc(C)c1NC(=O)CN(C)CC(=O)c1c(N)n(Cc2ccccc2)c(=O)n(C)c1=O	.	.	.	.	.	.
CCOC(=O)Nc1cccc(OCC(=O)Nc2ccccc2OCC)c1	.	.	24	.	.	.
O=C(NCc1nnnn1-c1ccc(Cl)cc1)C(=O)c1c[nH]c2ccccc12	.	.	.	.	.	.
O=C(NCC1CCN(Cc2cccc(Cl)c2)CC1)Nc1ccc(Cl)cc1	.	.	.	.	.	.
COc1cc(NC(=O)c2cccs2)c(OC)cc1NC(=O)Nc1ccc(F)cc1	.	.	.	.	.	.
